The source made the active and inactive calls.

The first test relates to Wnt5a (protein binding on small-molecule microarray). In words: Wnt5a binders on small-molecule microarray, primary screen, biophysical, 635/667 nm fluorescence (AID 1142).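 Further: fluorescence read at 667 nm with signal to noise per printed feature.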 The following applies: 635 nm fluorescence, higher = more signal.
In turn, `CC(C)NC(=O)[C@@]1(C)c2ccccc2C(=O)N(C(C)C)[C@H]1c1ccc(CO)cc1` came in with a composite z-score of -0.79.

With `C=CCC(OC(C)=O)[C@@H]1[C@@H](N(Cc2cc3ccccc3o2)C(=O)Cc2ccc(F)cc2)c2cc(OCCCO)ccc2N1C(=O)c1ccc2ccccc2n1` (some centres undefined), the composite z-score came out at 0.705.

As for `O=C1O[C@@H](c2ccccc2)[C@@H](c2ccccc2)N2[C@@H](c3ccc(O)cc3)[C@]3(C(=O)Nc4ccc(C#CCCO)cc43)[C@@H](C(=O)Nc3nc4ccccc4s3)[C@H]12`, the composite z-score came out at 0.106.

Regarding `C=C(CCCC)/C(=C/C[C@@H](OC(C)=O)c1ccc(CO)o1)c1cc(C(=O)OC)ccc1OC`, the composite z-score is 0.259.

Take `O=C1OC[C@@H](c2ccccc2)N2CC(/C=C/c3ccccc3)=CC12` (some centres undefined): the composite z-score was -0.82.

Take `CCOC(=O)[C@H]1C/C=C/C[C@H](C(=O)OCC)C(=O)O[C@H]2[C@@H](OC)O[C@H](CO)[C@@H](OC(=O)CCc3ccccc3)[C@@H]2OC1=O`: the composite z-score was -0.581.

For the compound `[N-]=[N+]=Nc1ccccc1C[C@@]1(C(=O)O)N=C(c2ccc(OCCCO)cc2)O[C@@H]1c1ccccc1`, the composite z-score stood at 0.104.

With `CC(C)(C)N1CC=CC23O[C@@H]4C=CCOC(=O)[C@@H]4[C@H]2C(=O)N(CCCO)[C@@H]3C1=O` (some centres undefined), the composite z-score was -0.56.

As for `COC1(C)CN(Cc2ccccc2Br)[C@H](/C=C/c2ccccc2)[C@H](Cc2ccccc2)O1` (some centres undefined), the composite z-score was -0.243.

Compound `O=C(N1CCCCC1)[C@@]1(Cc2ccccc2)COC(c2ccc(OCCCO)cc2)=N1` came in with a composite z-score of 1.03.

For the compound `COC(=O)[C@@]1(Cc2ccc(F)cc2)[C@H]2c3cc(C(=O)N4CCCC4)n(CCc4c[nH]c5ccc(OC)cc45)c3C[C@H]2CN1C(=O)c1ccccc1`, the composite z-score worked out at 1.51.

Consider `[N-]=[N+]=Nc1ccccc1[C@@H]1OC(c2ccc(OCCCO)cc2)=N[C@]1(CCS(=O)(=O)c1ccccc1)C(=O)NCCN1CCOCC1`, for which the composite z-score stood at 0.391.

`CN1C(=O)C2C=CC(C(O)c3c(F)cccc3Cl)N(Nc3ccccc3)C2C1=O` (centres undefined): the composite z-score amounted to 0.438.

The compound `COC(=O)[C@@]1(Cc2ccccc2)[C@H]2c3cc(C(=O)N4CCCC4)[nH]c3C[C@H]2CN1C(=O)c1ccccc1` yielded a composite z-score of -0.0884.

As to `NCCCCCCNC(=O)[C@H]1C[C@H]2C(=O)N[C@@H](Cc3ccccc3)C(=O)N2[C@H]1c1ccc(O)cc1`, the composite z-score came out at 0.21.

Compound `C[N+](C)(C)CCCC[C@@H]1NC(=O)[C@@H]2C[C@H](C(=O)O)[C@H](c3ccc(O)cc3)N2C1=O` gave a composite z-score of -0.535.

The compound `C=C(CCCC)C(=O)CC[C@@H](OC(=O)c1cccnc1)c1ccccc1OCCO` returned a composite z-score of 0.047.

With `O=C1O[C@@H](c2ccccc2)[C@@H](c2ccccc2)N2[C@@H](c3ccccc3OCCO)[C@]3(C(=O)Nc4ccccc43)[C@@H](C(=O)NC[C@H](O)c3ccccc3)[C@H]12`, the composite z-score is -0.123.

As for `CC(C)(C)OC(=O)CC[C@]1(C(=O)O)N=C(c2ccc(OCCCO)cc2)O[C@H]1c1ccccc1`, the composite z-score is -0.221.

The compound `C=C(/C=C/CNS(=O)(=O)c1ccc(C)cc1)[C@H](O)[C@H]1CCCN1S(=O)(=O)c1ccccc1[N+](=O)[O-]` had a composite z-score of 0.118.

On to `CCOC(=O)C1=CC[C@@H](c2ccccc2C(F)(F)F)N(S(=O)(=O)c2ccc(C)cc2)C1`, for which the composite z-score stood at 0.658.

Compound `CN(C)CCCN1C(=O)[C@@]2(c3ccc([N+](=O)[O-])cc3)CC(=O)N(CC34CC5CC(CC(C5)C3)C4)[C@@H]2c2ccc(CO)cc21` gave a composite z-score of -0.199.

On to `CN1C2C=C(CCCO)C(C3C(=O)N(C(N)=O)C(=O)C32)C1c1cccs1` (centres undefined), for which the composite z-score was 2.03.

In turn, `CCOC(=O)C1=CC[C@@H](c2ccc([N+](=O)[O-])cc2)N(S(=O)(=O)c2ccc(C)cc2)[C@H]1c1ccccc1` yielded a composite z-score of 0.503.

Test system in another test: not listed separately
In words: cell viability in Huh7 cells, primary screen, cytotoxicity control for HCV replication inhibitor project, CellTiter-Glo luminescence, basal, 48 h (AID 1143).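 Further: Huh7 hepatoma cells carrying a hepatitis C replication reporter with no stimulus; test concentration not given here.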 To be noted: Huh7 HCV replicon, higher = more signal, called active from +8 up or from −8 down. Background: In ATP-based viability assays light output follows the ATP content of the culture.
For `O=C1OCC=C[C@H]2OC34C=CCN(c5ccc(Cl)cc5)C(=O)[C@H]3N(CCCCCO)C(=O)[C@@H]4[C@@H]12` (some centres undefined), the z-score was -0.116 (inactive).

Regarding `CC(C)(C)OC(=O)CC[C@]1(C(=O)NCCN2CCOCC2)N=C(c2ccc(OCCCO)cc2)O[C@H]1c1ccccc1N=[N+]=[N-]`, the z-score was -0.616 (inactive).

As to `COC(=O)C1(Cc2ccccc2)C=C2C(=C(c3ccccc3)C(=O)C2C)CN1` (centres undefined), the z-score is -0.541 (inactive).

As to `COc1cc(CO)cc(I)c1O[C@H]1C=C(C(=O)NCCO)C[C@@H](N(CC2CCCCC2)C(=O)c2ccc(C(F)(F)F)cc2)[C@@H]1O`, the z-score is -0.494 (inactive).

Turning to `COc1ccc([Si](C)(C)[C@H]2[C@H](CCn3cc(CCO)nn3)O[C@@]3(C(=O)N(Cc4ccc(N5C(=O)c6cccc7cccc5c67)cc4)c4ccccc43)[C@@H]2C)cc1`, the z-score is -7.91 (inactive).

`CC=CC(O)C1C=CC2C(=O)N(C)C(=O)C2N1Nc1ccc([N+](=O)[O-])cc1[N+](=O)[O-]` (centres undefined): the z-score was 1.01 (inactive).

With `COCCCNC(=O)[C@]1(Cc2ccccc2N=[N+]=[N-])N=C(c2ccc(OCCCO)cc2)O[C@@H]1c1ccccc1N=[N+]=[N-]`, the z-score is -4.87 (inactive).

With `[N-]=[N+]=NCc1ccccc1C[C@@]1(C(N)=O)N=C(c2ccc(OCCCO)cc2)O[C@@H]1c1ccccc1CN=[N+]=[N-]`, the z-score was -2.14 (inactive).

For the compound `O=C1NC(=O)C2C1C=CC(C(O)c1ccc3c(c1)OCO3)N2Nc1ccccn1` (centres undefined), the z-score is -0.259 (inactive).

For `O=C1C[C@]2(c3ccc([N+](=O)[O-])cc3)C(=O)N(Cc3ccccc3)c3cc(CO)ccc3[C@H]2N1CC12CC3CC(CC(C3)C1)C2`, the z-score was 0.349 (inactive).

On to `COc1cc2c(cc1OC)CN(C(=O)[C@H]1[C@@H]3C(=O)O[C@@H](c4ccccc4)[C@@H](c4ccccc4)N3[C@@H](c3ccc(OCCO)cc3)[C@]13C(=O)Nc1ccc(C#CCCO)cc13)CC2`, for which the z-score is 0.0229 (inactive).

Regarding `CC(C)NC(=O)[C@@]1(C)c2ccccc2C(=O)N(C(C)C)[C@H]1c1ccc(CO)cc1`, the z-score was 0.0942 (inactive).

In the case of `C=CCC(OC(C)=O)[C@@H]1[C@@H](N(Cc2cc3ccccc3o2)C(=O)Cc2ccc(F)cc2)c2cc(OCCCO)ccc2N1C(=O)c1ccc2ccccc2n1` (some centres undefined), the z-score is 0.252 (inactive).

Turning to `O=C1O[C@@H](c2ccccc2)[C@@H](c2ccccc2)N2[C@@H](c3ccc(O)cc3)[C@]3(C(=O)Nc4ccc(C#CCCO)cc43)[C@@H](C(=O)Nc3nc4ccccc4s3)[C@H]12`, the z-score was -0.486 (inactive).

In the case of `C=C(CCCC)/C(=C/C[C@@H](OC(C)=O)c1ccc(CO)o1)c1cc(C(=O)OC)ccc1OC`, the z-score is 0.0294 (inactive).

Turning to `O=C1OC[C@@H](c2ccccc2)N2CC(/C=C/c3ccccc3)=CC12` (some centres undefined), the z-score is -2.59 (inactive).

For `CCOC(=O)[C@H]1C/C=C/C[C@H](C(=O)OCC)C(=O)O[C@H]2[C@@H](OC)O[C@H](CO)[C@@H](OC(=O)CCc3ccccc3)[C@@H]2OC1=O`, the z-score was -1.31 (inactive).

Regarding `[N-]=[N+]=Nc1ccccc1C[C@@]1(C(=O)O)N=C(c2ccc(OCCCO)cc2)O[C@@H]1c1ccccc1`, the z-score was -0.275 (inactive).

For the compound `CC(C)(C)N1CC=CC23O[C@@H]4C=CCOC(=O)[C@@H]4[C@H]2C(=O)N(CCCO)[C@@H]3C1=O` (some centres undefined), the z-score is -1.97 (inactive).

Consider `COC1(C)CN(Cc2ccccc2Br)[C@H](/C=C/c2ccccc2)[C@H](Cc2ccccc2)O1` (some centres undefined), for which the z-score was -0.391 (inactive).

With `O=C(N1CCCCC1)[C@@]1(Cc2ccccc2)COC(c2ccc(OCCCO)cc2)=N1`, the z-score is -2.49 (inactive).

On to `COC(=O)[C@@]1(Cc2ccc(F)cc2)[C@H]2c3cc(C(=O)N4CCCC4)n(CCc4c[nH]c5ccc(OC)cc45)c3C[C@H]2CN1C(=O)c1ccccc1`, for which the z-score was -4.66 (inactive).

On to `[N-]=[N+]=Nc1ccccc1[C@@H]1OC(c2ccc(OCCCO)cc2)=N[C@]1(CCS(=O)(=O)c1ccccc1)C(=O)NCCN1CCOCC1`, for which the z-score is -4.79 (inactive).

As to `CN1C(=O)C2C=CC(C(O)c3c(F)cccc3Cl)N(Nc3ccccc3)C2C1=O` (centres undefined), the z-score is 1.01 (inactive).

`COC(=O)[C@@]1(Cc2ccccc2)[C@H]2c3cc(C(=O)N4CCCC4)[nH]c3C[C@H]2CN1C(=O)c1ccccc1`: the z-score was -0.117 (inactive).

As for `NCCCCCCNC(=O)[C@H]1C[C@H]2C(=O)N[C@@H](Cc3ccccc3)C(=O)N2[C@H]1c1ccc(O)cc1`, the z-score is 0.277 (inactive).

Regarding `C[N+](C)(C)CCCC[C@@H]1NC(=O)[C@@H]2C[C@H](C(=O)O)[C@H](c3ccc(O)cc3)N2C1=O`, the z-score is 0.462 (inactive).

Take `C=C(CCCC)C(=O)CC[C@@H](OC(=O)c1cccnc1)c1ccccc1OCCO`: the z-score was -1.55 (inactive).

As for `O=C1O[C@@H](c2ccccc2)[C@@H](c2ccccc2)N2[C@@H](c3ccccc3OCCO)[C@]3(C(=O)Nc4ccccc43)[C@@H](C(=O)NC[C@H](O)c3ccccc3)[C@H]12`, the z-score was -6.2 (inactive).

Turning to `CC(C)(C)OC(=O)CC[C@]1(C(=O)O)N=C(c2ccc(OCCCO)cc2)O[C@H]1c1ccccc1`, the z-score was -1.48 (inactive).

As to `C=C(/C=C/CNS(=O)(=O)c1ccc(C)cc1)[C@H](O)[C@H]1CCCN1S(=O)(=O)c1ccccc1[N+](=O)[O-]`, the z-score is -1.58 (inactive).

Take `CCOC(=O)C1=CC[C@@H](c2ccccc2C(F)(F)F)N(S(=O)(=O)c2ccc(C)cc2)C1`: the z-score is -5.24 (inactive).

Take `CN(C)CCCN1C(=O)[C@@]2(c3ccc([N+](=O)[O-])cc3)CC(=O)N(CC34CC5CC(CC(C5)C3)C4)[C@@H]2c2ccc(CO)cc21`: the z-score was 0.278 (inactive).

In the case of `CN1C2C=C(CCCO)C(C3C(=O)N(C(N)=O)C(=O)C32)C1c1cccs1` (centres undefined), the z-score is 0.148 (inactive).

On to `CCOC(=O)C1=CC[C@@H](c2ccc([N+](=O)[O-])cc2)N(S(=O)(=O)c2ccc(C)cc2)[C@H]1c1ccccc1`, for which the z-score is -1.36 (inactive).

These data come from PubChem BioAssay.
